In the supplement of paper PMC13380429 one finds morphology score and SARS-CoV-2 infection rate data, which are given here for 31 molecules.

Assay [1] relates to Vero E6 infected with SARS-CoV-2. Put plainly: morphology score (similarity to uninfected cells); higher = more like uninfected cells. The conditions noted are these: 24 h.
Assay [2] has the same test system. Put plainly: SARS-CoV-2 infection rate relative to infected DMSO; higher = more infection, active = 60 or less. The following applies: 24 h.

Structures are written as SMILES.

In assay [1], `O=C1COc2nccc(-c3ccccc3F)c2CN1Cc1cc(C(F)(F)F)cc(C(F)(F)F)c1` (10 µM) registered a morphology score of -0.194. Moreover, the SARS-CoV-2 infection rate in assay [2] is 108% (inactive).
The matching figures for `C=C[C@](C)(O)CC[C@@H]1[C@@]2(C)CCCC(C)(C)[C@@H]2CC[C@@]1(C)O` [sclareol] (10 µM): 0.142 and 95.5% (inactive).
In the case of `Cc1noc(-c2ccc(-c3ccc(CC(=O)O)cc3)cc2)c1NC(=O)O[C@H](C)c1ccccc1` (0.833333 µM), the morphology score in assay [1] came out at 0.148. Besides, in assay [2], the SARS-CoV-2 infection rate is 112% (inactive).
The matching figures for `CCC[C@@]1(CCc2ccccc2)CC(O)=C([C@H](CC)c2cccc(NS(=O)(=O)c3ccc(C(F)(F)F)cn3)c2)C(=O)O1` [tipranavir] (10 µM): 0.183 and 94.5% (inactive).
As for `Cc1c(S(=O)(=O)O)oc2c1C(=O)C(=O)c1c-2ccc2c1CCCC2(C)C` [sodium-tanshinone-II-A-sulfonate] (10 µM), the morphology score in assay [1] is 0.0001. Also, in assay [2], the SARS-CoV-2 infection rate was 110% (inactive).
In turn, `CCc1oc2ccccc2c1C(=O)c1cc(Br)c(O)c(Br)c1` [benzbromarone] (10 µM) returned a morphology score in assay [1] of 0.145. The SARS-CoV-2 infection rate in assay [2] was 85.5% (inactive).
The matching figures for `COc1ccc(/C=C/C(=O)Nc2ccccc2C(=O)O)cc1OC` [tranilast] (10 µM): 0.0917 and 108% (inactive).
In the same order, the values of `CN1CCN(CCCN2c3ccccc3Sc3ccc(C(F)(F)F)cc32)CC1` [trifluoperazine] (0.833333 µM) are 0.156 and 96.5% (inactive).
With `Cc1ccc(F)c(NC(=O)Nc2ccc(-c3cccc4[nH]nc(N)c34)cc2)c1` [linifanib] (10 µM), the morphology score in assay [1] is -0.188. Besides, in assay [2], the SARS-CoV-2 infection rate was 118% (inactive).
In the same order, the values of `CC(=O)OC/C=C(C)/C=C/C=C(C)/C=C/C1=C(C)CCCC1(C)C` [retinyl-acetate] (10 µM) are -0.227 and 113% (inactive).
The matching figures for `Cn1c([N+](=O)[O-])cnc1COC(N)=O` [ronidazole] (10 µM): -0.00677 and 114% (inactive).
The matching figures for `CC/C(=C(\c1ccc(O)cc1)c1ccc(OCCN(C)C)cc1)c1ccccc1` [afimoxifene] (10 µM): 0.801 and 27.5% (active).
`CC(=O)Nc1ccc(C(=O)NC(C)(C)C)cc1` (10 µM) registered a morphology score in assay [1] of 0.0601. In addition, in assay [2], the SARS-CoV-2 infection rate is 106% (inactive).
In the same order, the values of `COc1cc(N)c(Cl)cc1C(=O)NC1CCN(Cc2ccccc2)CC1` [clebopride] (10 µM) are -0.0118 and 110% (inactive).
The matching figures for `CN1CCN(c2ccc(Nc3ncc4cc(C#N)c(=O)n(C5CCCC5)c4n3)cc2)CC1` (0.833333 µM): 0.153 and 104% (inactive).
In the same order, the values of `CS(=O)(=O)c1ccc([C@@H](O)[C@@H](CF)NC(=O)C(Cl)Cl)cc1` [florfenicol] (10 µM) are -0.00265 and 96.5% (inactive).
The molecule `NC(=O)NC(=O)Cc1ccccc1` [phenacemide] (10 µM) displayed a morphology score in assay [1] of 0.0778. Further, the SARS-CoV-2 infection rate in assay [2] was 114% (inactive).
As for `CC(C)(C)CCN1C[C@@H]2[C@@H](CNC(=O)c3cc(Cl)cc(Cl)c3)[C@@H]2C1` (10 µM), the morphology score in assay [1] was determined as 0.324. Besides, the SARS-CoV-2 infection rate in assay [2] was 86% (inactive).
For the molecule `Cc1nc2ccccc2c(-c2ccc3c4c(ccnc24)CCO3)c1[C@H](OC(C)(C)C)C(=O)O` (10 µM), the morphology score in assay [1] is 0.0152. Besides, the SARS-CoV-2 infection rate in assay [2] was 104% (inactive).
In assay [1], `CCOC(=O)c1ncn2c1[C@@H]1CCCN1C(=O)c1cc(OC)ccc1-2` (10 µM) yielded a morphology score of 0.286. Further, in assay [2], the SARS-CoV-2 infection rate is 95% (inactive).
The matching figures for `CC[C@@H]1C(=O)OC[C@@H]1Cc1cncn1C` [pilocarpine] (10 µM): -0.105 and 110% (inactive).
The matching figures for `CC1=C(C(=O)OC(C)C)C(c2cccc([N+](=O)[O-])c2)C(C(=O)OC2CN(C(c3ccccc3)c3ccccc3)C2)=C(N)N1` (configuration not stated) [azelnidipine] (10 µM): 0.295 and 71.5% (inactive).
The matching figures for `CNC(=O)[C@H](Cc1c[nH]c2ccccc12)NC(=O)[C@@H](CC(=O)NO)CC(C)C` [ilomastat] (10 µM): -0.0294 and 114% (inactive).
Regarding `CN1[C@@H]2CC[C@H]1C[C@@H](OC1c3ccccc3CCc3ccccc31)C2` [deptropine] (0.833333 µM), in assay [1], the morphology score worked out at 0.24. Moreover, in assay [2], the SARS-CoV-2 infection rate is 100% (inactive).
In the same order, the values of `Cc1ccc2nc(N)[nH]c(=O)c2c1Sc1ccncc1` [nolatrexed] (10 µM) are -0.166 and 108% (inactive).
The matching figures for `O=C(Nc1ccc(F)cc1)N1CCc2ccccc2[C@@H]1c1ccc(C(F)(F)F)cc1` (10 µM): 0.195 and 87% (inactive).
Consider `Cc1cc(S(=O)(=O)O)c2c(C)ccc(C(C)C)cc1-2` [sodium-gualenate] (10 µM), for which the morphology score in assay [1] worked out at 0.0593. Moreover, in assay [2], the SARS-CoV-2 infection rate is 96.5% (inactive).
In the same order, the values of `CCC(N)C(O)c1ccc(O)c(O)c1` (configuration not stated) [ethylnorepinephrine] (10 µM) are -0.108 and 106% (inactive).
On to `CN(C)CCCN1c2ccccc2Sc2ccc(Cl)cc21` [chlorpromazine] (0.833333 µM), for which the morphology score in assay [1] is 0.071. Besides, the SARS-CoV-2 infection rate in assay [2] was 98.5% (inactive).
In the same order, the values of `COC1=CC(=O)C[C@@H](C)[C@]12Oc1c(Cl)c(OC)cc(OC)c1C2=O` [griseofulvin] (10 µM) are 0.0707 and 104% (inactive).
For `O=C[C@H](F)[C@@H](O)[C@@H](O)[C@H](O)CO` [2-fluoro-2-deoxy-D-galactose] (10 µM), the morphology score in assay [1] amounted to 0.127. Besides, the SARS-CoV-2 infection rate in assay [2] is 116% (inactive).
